Assay results reported in the supplement of paper PMC10646978.
± gives the standard deviation.

Experiments:
Conditions in all cases: modulator concentration 10 µM
[1] = test system: RAW-Dual (murine macrophage reporter line); experiment: NF-kB reporter (SEAP) activity fold change vs agonist alone; higher = enhanced NF-kB activity
Method in brief: (§1)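 Compound reached 10 μM final in each well by pin transfer, onto RAW-Dual murine macrophage reporter cells seeded at 50 000 per well in 384-well plates. After 1 hour at 37 °C, the cells were stimulated overnight with a PRR agonist. SEAP in the supernatant was read with QUANTI-Blue at 620 nm absorbance for NF-κB, and Lucia luciferase was read with QUANTI-Luc luminescence for IRF. Each signal was turned into fold change against the mean agonist-only control on the same plate, and two replicate plates were averaged with propagated errors.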

[2] = test system: RAW-Dual (murine macrophage reporter line); experiment: IRF reporter (Lucia luciferase) activity fold change vs agonist alone; higher = enhanced IRF activity
Method in brief: as §1

[3] = test system: RAW-Dual (murine macrophage reporter line); experiment: viability score (confluency relative to resting cells, overnight) (fraction); higher = more viable, active = viable (0.7 or more)
Method in brief: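 In 384-well plates, RAW-Dual macrophages received compound at a final 10 μM overnight. Two confluency masks were then made with IncuCyte software from IncuCyte images of all imaged wells. The viability score is defined as confluency relative to resting cells. Passing the cutoff required both masks to lie above 70% of resting cells.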

[4] = agonist: CpG ODN 1826 0.5 ug/mL

Row | SMILES | NF-kB reporter [1, 4] | NF-kB reporter ([1]; agonist: LPS 0.1 ug/mL) | NF-kB reporter ([1]; agonist: MPLA […]) | IRF reporter ([2]; agonist: 3'3'-cGAMP 10 ug/mL) | IRF reporter ([2]; agonist: LPS 0.1 ug/mL) | IRF reporter ([2]; agonist: MPLA […]) | viability score [3]
1 | Cc1cc(=O)[nH]c(=S)[nH]1 | 1.04 ± 0.09 | 1.02 ± 0.11 | 1 ± 0.035 | 0.99 ± 0.073 | 0.969 ± 0.084 | 1.01 ± 0.08 | 1 (active)
2 | CC#CCn1c(N2CCCC(N)C2)nc2c1c(=O)n(Cc1nc(C)c3ccccc3n1)c(=O)n2C (stereo not drawn) | 0.931 ± 0.24 | 1.08 ± 0.085 | 0.972 ± 0.065 | 0.925 ± 0.033 | 1.23 ± 0.15 | 1.39 ± 0.13 | 0.988 (active)
3 | COc1cc(Br)c(C=C(C#N)c2nn(-c3ccccc3)c(N)c2C#N)cc1OC | 1.25 ± 0.1 | 1.09 ± 0.08 | 1.07 ± 0.1 | 0.936 ± 0.025 | 1.25 ± 0.24 | 1.18 ± 0.25 | 1.01 (active)
4 | O=C(Nc1ccc([N+](=O)[O-])cc1Br)C1CC12CCC2 (stereo not drawn) | 0.957 ± 0.074 | 0.83 ± 0.068 | 1.05 ± 0.13 | 1.03 ± 0.049 | 1.39 ± 0.27 | 1.55 ± 0.38 | 1.02 (active)
5 | CN1CCN(C(=O)c2cc(-c3ccccc3)nc3ccccc23)CC1 | 1.03 ± 0.11 | 0.906 ± 0.059 | 0.957 ± 0.043 | 0.941 ± 0.15 | 0.923 ± 0.051 | 0.884 ± 0.081 | 0.996 (active)
6 | CCC1(c2cnc[nH]2)Cc2ccccc2C1 | 0.746 ± 0.13 | 1.09 ± 0.17 | 0.862 ± 0.055 | 0.764 ± 0.21 | 1.33 ± 0.14 | 0.787 ± 0.11 | 0.876 (active)
7 | COc1ccc2oc(=O)c(C(=O)Nc3ccc(C(=O)O)cc3)cc2c1 | 0.909 ± 0.054 | 1.02 ± 0.1 | 0.953 ± 0.08 | 1.08 ± 0.035 | 1.17 ± 0.11 | 0.959 ± 0.13 | 0.987 (active)
8 | COc1ccc(Cl)cc1NS(=O)(=O)c1c(C)cc(C)cc1C | 0.993 ± 0.14 | 0.937 ± 0.062 | 1.46 ± 0.12 | 1.24 ± 0.11 | 1.16 ± 0.11 | 1.04 ± 0.12 | 0.982 (active)
9 | C/C(O)=C(\C#N)C(=O)Nc1ccc(C(F)(F)F)cc1 | 0.861 ± 0.037 | 1.04 ± 0.084 | 1.01 ± 0.074 | 0.855 ± 0.044 | 1.24 ± 0.26 | 1.4 ± 0.58 | 1 (active)
10 | COc1ccc(C2Sc3ccccc3N(CCN(C)C)C(=O)C2OC(C)=O)cc1.Cl (stereo not drawn) | 1.01 ± 0.29 | 1 ± 0.05 | 1.08 ± 0.092 | 0.966 ± 0.033 | 1.15 ± 0.15 | 1.2 ± 0.12 | 0.992 (active)
11 | O=C(Nc1ccccn1)c1ccc(OCC2CCCO2)nc1 (stereo not drawn) | 1.12 ± 0.064 | 1.02 ± 0.077 | 1 ± 0.031 | 0.936 ± 0.077 | 1.04 ± 0.059 | 1.04 ± 0.1 | 0.997 (active)
12 | COc1ccc(-c2oc3ccc(OC)cc3c2C(=O)Nc2ccccc2Cl)cc1 | 0.872 ± 0.051 | 1.05 ± 0.11 | 1.42 ± 0.041 | 0.756 ± 0.052 | 0.865 ± 0.062 | 1.84 ± 0.28 | 1 (active)
13 | COc1ccc(CC(C)N2CCN(c3cccc(C)c3C)CC2)cc1OC (stereo not drawn) | 0.765 ± 0.064 | 0.974 ± 0.074 | 1.03 ± 0.08 | 0.787 ± 0.056 | 1.75 ± 0.22 | 1.16 ± 0.11 | 0.6 (inactive)
14 | COC(=O)C(CCSC)NC(=O)c1cc(OC)c(OC)c(OC)c1 (stereo not drawn) | 1.08 ± 0.18 | 1.09 ± 0.096 | 1.1 ± 0.14 | 1.02 ± 0.031 | 0.923 ± 0.089 | 1.07 ± 0.12 | 0.712 (active)
15 | CC1(COc2ccc3c(c2)ncn3-c2ccc3cccc(N4CCC(N)CC4)c3n2)COC1 | 0.379 ± 0.25 | 0.397 ± 0.099 | 2.05 ± 0.24 | 0.0544 ± 0.0038 | 0.345 ± 0.037 | 0.339 ± 0.06 | 0.464 (inactive)
16 | Cc1ccc(-n2nc(C(C)(C)C)cc2NC(=O)NCc2cc(F)ccc2Oc2ccc3c(cnn3CCO)c2)cc1 | 0.878 ± 0.046 | 0.942 ± 0.15 | 0.964 ± 0.056 | 1.06 ± 0.058 | 1.19 ± 0.22 | 1.24 ± 0.44 | 1.01 (active)
17 | Cc1cn(-c2cc(NC(=O)c3ccc(C)c(Nc4nccc(-c5cnccn5)n4)c3)cc(C(F)(F)F)c2)cn1 | 0.892 ± 0.22 | 1.17 ± 0.059 | 0.982 ± 0.063 | 0.867 ± 0.032 | 0.943 ± 0.11 | 1.19 ± 0.33 | 0.988 (active)
18 | CC(=O)Oc1cc(C(F)(F)F)ccc1C(=O)O | 0.977 ± 0.13 | 1.05 ± 0.19 | 0.91 ± 0.053 | 0.976 ± 0.03 | 1.32 ± 0.32 | 1.21 ± 0.23 | 1 (active)
19 | CC(=O)Nc1ccc(CC(=O)N2C3C=CCC2CC3)cc1 (stereo not drawn) | 1.32 ± 0.32 | 1.06 ± 0.059 | 1.04 ± 0.14 | 1.01 ± 0.034 | 1.23 ± 0.14 | 1.14 ± 0.19 | 0.954 (active)
20 | CCOc1ccc2nc(N(CCCN(C)C)C(=O)c3ccc(Br)s3)sc2c1.Cl | 0.164 ± 0.014 | 0.836 ± 0.076 | 0.855 ± 0.13 | 0.406 ± 0.1 | 1.14 ± 0.071 | 0.533 ± 0.083 | 0.0434 (inactive)
21 | O=C(NCCC(CCO)c1ccccc1)c1cccc(Br)c1 (stereo not drawn) | 0.731 ± 0.033 | 1.03 ± 0.093 | 0.988 ± 0.053 | 0.653 ± 0.031 | 0.927 ± 0.18 | 0.958 ± 0.35 | 0.996 (active)
22 | C=CCN1C(=O)C(=C2SC(=S)N(C)C2=O)c2ccccc21 | 0.76 ± 0.072 | 0.833 ± 0.085 | 1.03 ± 0.12 | 0.971 ± 0.05 | 1.33 ± 0.078 | 1.42 ± 0.15 | 0.997 (active)
23 | CCN(CC)c1ccc(C=NNC(=O)c2ccccc2C)c(O)c1 | 2.52 ± 0.2 | 1.41 ± 0.092 | 3.2 ± 0.13 | 0.442 ± 0.032 | 0.974 ± 0.11 | 0.721 ± 0.15 | 0.444 (inactive)
24 | COC(=O)c1cc(NC(=O)c2cc(OC)c(OC)cc2[N+](=O)[O-])cc(C(=O)OC)c1 | 0.99 ± 0.1 | 1.03 ± 0.057 | 0.913 ± 0.074 | 0.999 ± 0.063 | 1.59 ± 0.19 | 1.22 ± 0.091 | 1.01 (active)
